Compounds without any hit were thinned out: in the full panel of roughly 83,000, 20% have a hit.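 Cells were grown in 96-well plates and exposed to the test compound at a single concentration for 48 hours; results are reported as percent growth, with values below 10 considered active.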 Activity calls are given as the source filed them.
Assays:
Assay in all cases: NCI-60 one-dose screen, 48 h (100 = growth as untreated, 0 = no growth, -100 = all killed)
Settings in all cases: 10 µM unless noted
NCI-H23 lung = system: NCI-H23 lung
NCI-H226 lung = system: NCI-H226 lung
NCI-H322M lung = system: NCI-H322M lung
HOP-62 NSCLC = system: HOP-62 NSCLC
NCI-H460 lung = system: NCI-H460 lung
HOP-92 NSCLC = system: HOP-92 NSCLC
NCI-H522 lung = system: NCI-H522 lung
A549/ATCC NSCLC = system: A549/ATCC NSCLC
786-0 renal = system: 786-0 renal
COLO 205 colon = system: COLO 205 colon

Measured: growth

O=C(Nc1ccccc1F)Nc1ccccc1Cl
inactive: NCI-H23 lung 77.5% | NCI-H226 lung 82.9% | NCI-H322M lung 103% | HOP-62 NSCLC 91.7% | NCI-H460 lung 92.4% | HOP-92 NSCLC 97.3% | NCI-H522 lung 54.9% | A549/ATCC NSCLC 88.5% | 786-0 renal 107% | COLO 205 colon 137%

CC(C)C1(C(C)C)NC(=O)NC1=O
inactive: NCI-H23 lung 99.2% | NCI-H226 lung 102% | NCI-H322M lung 119% | HOP-62 NSCLC 96.6% | NCI-H460 lung 99.9% | HOP-92 NSCLC 93.2% | NCI-H522 lung 94.8% | A549/ATCC NSCLC 101% | 786-0 renal 101% | COLO 205 colon 117%

COc1ccc(C(=O)NC(=O)Nc2ccc3c(c2)NC(=O)/C3=C\c2[nH]c(C)c(CCC(=O)O)c2C)c(F)c1
active: A549/ATCC NSCLC 7.84%
inactive: NCI-H23 lung 40.4% | NCI-H226 lung 45% | NCI-H322M lung 50.7% | HOP-62 NSCLC 19.8% | NCI-H460 lung 17.1% | HOP-92 NSCLC 83.5% | NCI-H522 lung 26.8% | 786-0 renal 31.2% | COLO 205 colon 37.5%

O=c1[nH]ccc2nc(N3CCC(O)CC3)nc(Nc3cccc(C(F)(F)F)c3)c12
inactive: NCI-H23 lung 62.2% | NCI-H226 lung 57.4% | NCI-H322M lung 102% | HOP-62 NSCLC 92.9% | NCI-H460 lung 73.4% | HOP-92 NSCLC 105% | NCI-H522 lung 51.7% | A549/ATCC NSCLC 53.4% | 786-0 renal 58.3% | COLO 205 colon 35.7%

O=c1nc(N2CCOCC2)oc2c(-c3cccc4ccccc34)cccc12
inactive: NCI-H23 lung 89.3% | NCI-H226 lung 66.6% | NCI-H322M lung 90.8% | HOP-62 NSCLC 80.8% | NCI-H460 lung 110% | HOP-92 NSCLC 60.1% | NCI-H522 lung 82% | A549/ATCC NSCLC 85.6% | 786-0 renal 74.4% | COLO 205 colon 103%

COc1ccc(C(=O)NC(=O)Nc2ccc3c(c2)NC(=O)/C3=C\c2[nH]c(C)c(C(=O)O)c2C)cc1
inactive: NCI-H23 lung 18.1% | NCI-H226 lung 83.9% | NCI-H322M lung 94.2% | HOP-62 NSCLC 96.2% | NCI-H460 lung 100% | A549/ATCC NSCLC 98% | 786-0 renal 16.8% | COLO 205 colon 88.1%
active: HOP-92 NSCLC -1.09% | NCI-H522 lung 7.54%

CCCC(=O)Oc1ccc(/C(=C(\C)c2ccc(OC)cc2)c2ccc(OCCN3CCCCC3)cc2)cc1
inactive: NCI-H23 lung 79.3% | NCI-H226 lung 83.5% | NCI-H322M lung 89.7% | HOP-62 NSCLC 86.1% | NCI-H460 lung 87.1% | HOP-92 NSCLC 69% | NCI-H522 lung 78.9% | A549/ATCC NSCLC 76.8% | 786-0 renal 67.1% | COLO 205 colon 67.6%

OC(COc1ccccc1Cl)CN1CCN(c2ccc(Cl)cc2)CC1 (stereo not given)
inactive: NCI-H23 lung 107% | NCI-H226 lung 94.5% | NCI-H322M lung 101% | HOP-62 NSCLC 108% | NCI-H460 lung 104% | HOP-92 NSCLC 85.8% | NCI-H522 lung 92.6% | A549/ATCC NSCLC 112% | 786-0 renal 106% | COLO 205 colon 116%

COc1cc(NS(=O)(=O)c2ccc(N)cc2)ncn1
inactive: NCI-H23 lung 101% | NCI-H226 lung 112% | NCI-H322M lung 104% | HOP-62 NSCLC 108% | NCI-H460 lung 110% | HOP-92 NSCLC 105% | NCI-H522 lung 114% | A549/ATCC NSCLC 102% | 786-0 renal 99.1% | COLO 205 colon 113%

O=C1c2ccccc2OC=C(c2ccccc2)N1CCCCN1CCCCC1
inactive: NCI-H23 lung 67.2% | NCI-H226 lung 84.3% | NCI-H322M lung 91.2% | HOP-62 NSCLC 38.1% | NCI-H460 lung 46.7% | HOP-92 NSCLC 40.2% | NCI-H522 lung 25% | A549/ATCC NSCLC 46.8% | 786-0 renal 95.4%
active: COLO 205 colon -33.6%

CCCCCCCCCCCCCCCC(=O)NS(=O)(=O)OC[C@H]1O[C@@H](n2cnc3c(N)ncnc32)[C@H](O)[C@@H]1O
active: NCI-H23 lung -39.5% | NCI-H226 lung -65.1% | NCI-H322M lung -46.2% | HOP-62 NSCLC -25% | NCI-H460 lung -10.1% | HOP-92 NSCLC -65.7% | NCI-H522 lung -33.3% | A549/ATCC NSCLC 9.49% | 786-0 renal -69.6% | COLO 205 colon -62.8%

COc1cc(NC(=O)C#Cc2ccccc2)c(OC)cc1Cl
inactive: NCI-H23 lung 57.8% | NCI-H226 lung 64.7% | NCI-H322M lung 93.2% | HOP-62 NSCLC 77.6% | NCI-H460 lung 17.8% | HOP-92 NSCLC 78.5% | NCI-H522 lung 39.2% | A549/ATCC NSCLC 59.5% | 786-0 renal 35.1% | COLO 205 colon 64.6%

COc1ccccc1NC(=O)COc1ccc(/C=C2/Oc3cc4occc4c(OC)c3C2=O)cc1OC
inactive: NCI-H23 lung 97.1% | NCI-H226 lung 101% | NCI-H322M lung 115% | HOP-62 NSCLC 101% | NCI-H460 lung 114% | HOP-92 NSCLC 99.1% | NCI-H522 lung 86.9% | A549/ATCC NSCLC 96.6% | 786-0 renal 96.1% | COLO 205 colon 114%

O=S1(=O)N(CCNc2nccc(-c3c(-c4cccc(O)c4)nc4sccn34)n2)CCN1Cc1ccccc1
inactive: NCI-H23 lung 84.1% | NCI-H226 lung 71.2% | NCI-H322M lung 101% | HOP-62 NSCLC 143% | NCI-H460 lung 42% | HOP-92 NSCLC 119% | NCI-H522 lung 52.1% | A549/ATCC NSCLC 65.2% | 786-0 renal 78.3% | COLO 205 colon 46.4%
